From PubChem BioAssay
PTHR1 agonist – agonists of human PTHR1 parathyroid hormone receptor; Potency, µM (series often up to 115 µM), for inactives: top-dose activation, actives largely listed as activators; Q03431; HEK293 GP2 PTHR1 cells, GloSensor cAMP luminescence, 1 h; 410,000 tested, 0.075% active; further: potency means the concentration at half of the fitted maximal effect; nearly all actives have a fitted effect of over 55% in size
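HEK-293-derived GP2 cells expressing PTHR1 and a GloSensor cAMP reporter, 3,000/well, plated overnight, given luciferin plus IBMX (each 0.5 mM as added) for 1 h at 37 °C, then compound for 1 h at 37 °C. Luminescence was read after 15 min at room temperature.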
NPSR antag – antagonists of human neuropeptide S receptor cAMP signaling; 220,000 tested, 1% active; Q6W5P4; Potency, µM (doses to about 38.3 µM), inactives show top-dose activity change, negative = inhibition, usual class: inhibitors; CHO-NPSR cells, cAMP TR-FRET, antagonist mode; AID 1461; further: potency means the concentration at half of the fitted maximal effect; on the % scale 0 is the no-effect control and ±100 the full control effect; nearly all actives have a fitted effect of over 50% in size
HEK293 tox – cytotoxicity in counter-screen for GLP-1R inverse agonists | HEK293 cAMP-luciferase reporter cells, luminescence, 24 h | Potency, µM (series often up to 38.3 µM), inactives show at the top dose activity change, negative = inhibition, usual class: inhibitors | 410,000 tested, 0.13% active;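 further: loss of luciferase light is scored as toxicity; potency means the concentration at half of the fitted maximal effect; on the % scale 0 is the no-effect control and ±100 the full control effect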
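To flag toxic compounds, the library was rerun on cells for 24 hr at 37 deg C and 5% CO2. Viability-linked luminescence was captured 12 min after adding luciferase detection reagent.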
RXFP1 antagonist – blocks the human relaxin receptor RXFP1; Q9HBX9; HEK293-RXFP1, relaxin-stimulated cAMP HTRF, 30 min; stronger effect = lower value; activity change, negative = inhibition, % at 57.5 µM; 350,000 tested, 0.59% active; AID 1259400;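 active means activity change of -60% or lower, but not beyond a set lower limit; inconclusive means change between -60% and -40%, or beyond the set limit; inactive means change above -40%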; further: on the % scale 0 is the no-effect control and ±100 the full control effect
RXFP1 ag – RXFP1 (human) receptor agonism. HEK293T-RXFP1 cAMP TR-FRET, 30 min; response scale: percent of porcine relaxin response, buffer zero. Potency, µM (titrated, usually from 57.5 µM), inactives show at the highest dose activation, actives largely listed as activators. 370,000 tested, 0.3% active. AID 2676; further: potency means the concentration at half of the fitted maximal effect; on the % scale 0 is the no-effect control and ±100 the full control effect; nearly all actives have a fitted effect of over 60% in size
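Agonist response is measured as cAMP accumulation in an RXFP1-transfected HEK293T line under PDE4 inhibition. Values are scaled between buffer-only and 29 nM porcine relaxin, and EC50s come from standard Hill equation fits.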
TSHR antagonist – antagonists of human thyroid stimulating hormone receptor. TSHR-expressing cells, TSH-stimulated cAMP HTRF, 2 h; stronger effect = lower value. activity change, negative = inhibition, % at 11.5 µM. 330,000 tested, 0.2% active. P16473. AID 504810;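 active means activity change below a set negative limit, meaning inhibition stronger than a set level, cut at about -70% in these data; inconclusive means activity change between two set negative limits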; further: on the % scale 0 is the no-effect control and ±100 the full control effect
Target sequence (P16473 whole entry, looked up): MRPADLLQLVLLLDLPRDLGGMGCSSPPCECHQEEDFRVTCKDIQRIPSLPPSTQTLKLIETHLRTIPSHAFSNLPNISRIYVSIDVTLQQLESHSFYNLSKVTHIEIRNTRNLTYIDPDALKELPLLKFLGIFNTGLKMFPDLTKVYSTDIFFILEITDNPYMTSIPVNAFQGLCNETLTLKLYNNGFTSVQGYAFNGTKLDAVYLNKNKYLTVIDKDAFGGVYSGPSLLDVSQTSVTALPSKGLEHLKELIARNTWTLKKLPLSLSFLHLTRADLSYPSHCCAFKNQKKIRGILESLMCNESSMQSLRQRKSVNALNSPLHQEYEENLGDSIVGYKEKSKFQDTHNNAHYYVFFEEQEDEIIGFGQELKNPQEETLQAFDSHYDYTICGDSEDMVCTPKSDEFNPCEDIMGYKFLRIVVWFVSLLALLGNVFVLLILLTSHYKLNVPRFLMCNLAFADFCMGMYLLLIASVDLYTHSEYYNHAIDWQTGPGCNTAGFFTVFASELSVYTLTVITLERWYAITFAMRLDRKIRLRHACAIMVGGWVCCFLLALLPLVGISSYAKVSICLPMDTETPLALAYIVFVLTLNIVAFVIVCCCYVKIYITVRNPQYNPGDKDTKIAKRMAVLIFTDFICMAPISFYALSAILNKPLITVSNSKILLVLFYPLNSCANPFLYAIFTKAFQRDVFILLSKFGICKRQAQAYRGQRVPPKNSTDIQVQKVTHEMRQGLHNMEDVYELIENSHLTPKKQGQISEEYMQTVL
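TSHR-expressing cells, 200/well, pre-treated with compound, then stimulated with EC80 TSH (4nM final) for 2 hours at 37 deg C. cAMP measured by competitive HTRF: anti-cAMP cryptate antibody in lysis buffer plus cAMP-d2, read after 30 minutes at room temperature.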
Starred values were filed as active, the others as inactive; i = inactive; ? = inconclusive; . = not tested or not shown; [ ] = remark or other dose. The entries come from a sample that favours hits as a whole. Unless noted, the call rests on the fitted dose curve; in most records, active means well fitted curve in the direction sought with a large enough effect; inconclusive means small, poorly fitted or top-dose-only effect, or another doubt; inactive means no such curve, though single readings can be large; an effect the other way counts as inactive or inconclusive.

SMILES	PTHR1 agonist	NPSR antag	HEK293 tox	RXFP1 antagonist	RXFP1 ag	TSHR antagonist
CC(=O)N1CCc2cc(Br)cc(S(=O)(=O)N3CCC(C(=O)O)CC3)c21	?	.	-2%	3	1%	-106*
O=C(NCc1ccccc1)C(=O)Nc1c2c(nn1-c1ccc(F)cc1)CSC2	i	.	-9%	-79*	0%	.
CCCCOc1ccc(CSCCNC(=S)Nc2ccccc2)cc1	-31%	-28%	3.2µM*	-1	1%	-30
O=[N+]([O-])c1ccc(C=NNC(=S)NN=Cc2ccc([N+](=O)[O-])cc2)cc1	i	.	?	-62*	.	.
C=Cc1ccc2c(c1)N(C)C(=C)S2	-10%	-7%	-7%	-119*	1%	1
C[C@H]1C[C@H]2[C@@H]3CCC4=CC(=O)C=C[C@]4(C)[C@H]3C(=O)C[C@]2(C)[C@@]1(O)C(=O)CO	.	.	.	29	.	.
CC1(C)Oc2cc(N)c([N+](=O)[O-])cc2O1	i	-11%[46.1 µM]	-14%	5	0%	-16
CCN(C(=O)CN1C(=O)COc2ccc(S(=O)(=O)N3CCOCC3)cc21)c1ccc(OC)cc1	-14%	.	-5%	18	0%	-140*
COc1ccccc1C1c2ccc3ccccc3c2Oc2ncn(CCN(C)C)c(=N)c21 (stereo not drawn)	i	.	?	-79*	2%	-3
CCOC(=O)Cn1c(=O)n(C2CCCCC2)c2nc(-c3ccc(CC)cc3)nc(C(N)=O)c21	-7%	.	2%	.	1%	.
Cc1ccc(CN2C(=O)c3ccccc3Sc3ccc(C(=O)NCCN4CCOCC4)cc32)cc1	-13%	.	?	7	1%	-136*
OC(CN1CCN(c2ccccn2)CC1)Cn1c2ccc(Cl)cc2c2cc(Cl)ccc21 (stereo not drawn)	i	-12%[46.1 µM]	-7%	5	-1%	22
COCCNC(=O)c1ccc(Cn2c(=S)[nH]c3cc4c(cc3c2=O)OCO4)cc1	-3%[57.5 µM]	-24%[46.1 µM]	13%	-104*	3%	3
NS(=O)(=O)c1cccc(NC(=O)CSc2ncnc3ccccc23)c1	-7%	-23%	4%	2	25µM*	-5
Cc1ccc(C(C)C)c(OCC(=O)N2CCC(c3nc4ccccc4o3)CC2)c1	-17%	.	-9%	-98*	2%	.
COc1cc(Br)c(CN2CCCN(C)CC2)cc1OC	i	.	3%	10	1%	10
CCN(C(=O)COC(=O)c1cc(-c2ccccc2)nc2ccc(Br)cc12)C1CCS(=O)(=O)C1 (stereo not drawn)	i	-40%	-1%[0.307 µM]	7	25µM*	-1
Cn1c(N=Nc2ccc(N3CCOCC3)cc2)[n+](C)c2ccccc21	-25%	7.9µM*	7%[0.307 µM]	-107*	-13%	?
COc1cc2c(cc1OC)C(COc1ccc3c(C)cc(=O)oc3c1)N(C(=O)Cc1ccc(F)cc1)CC2 (stereo not drawn)	i	.	-5%	-9	0%	.
CC(C)c1ccccc1NC(=O)c1ccccc1NC(=O)C1CCCCC1	-15%	-43%	3%	-15	1%	133
COC(=O)CCNC(=O)N1CCN(c2nnc(C)c3c(C)n(-c4ccccc4)nc23)CC1	-20%	.	5%	-2	6%	.
CCC(=O)N(CCC(c1ccco1)c1ccccc1OC)Cc1cccs1 (stereo not drawn)	0%	?	2%	-13	0%	-10
COc1cccc(OC)c1C(=O)Nc1sc2c(c1C#N)CCC2	i	.	-1%	-3	0%	-118*
C[C@@H](NCCCc1cccc(C(F)(F)F)c1)c1cccc2ccccc12	.	.	.	-68*	.	.
O=C(CSc1nc2c([nH]c3ccccc32)c(=O)n1-c1ccccc1)c1ccccc1	-8%	.	13%	-109*	-2%	.
SMILES	PTHR1 agonist	NPSR antag	HEK293 tox	RXFP1 antagonist	RXFP1 ag	TSHR antagonist
COC(=O)/C(=C\c1ccc(O)cc1)c1nc2ccccc2[nH]1	-18%	0%	15%	9	0%	-6
Cc1ccc(C2=CC(C)(c3ccc(C)cc3)Nc3nc(C(F)(F)F)nn32)cc1 (stereo not drawn)	-6%	-26%	16%	-67*	0%	7
O=C(/C=C/c1ccccc1[N+](=O)[O-])N1CCc2ccccc2C1	-38%	.	-8%	-4	1%	-1
Cc1cc(CN2CCN(CCC#N)CC2)c(O)c(C2(C)CCCCC2)c1	i	10µM*	74%	3	3%	-11
CC[n+]1c(/C=C/c2c[nH]c3ccccc23)ccc2cc(C)ccc21	-17%	13µM*	?	-29	1%	-17
O=C(Nc1ccc(N2CCN(C(=O)c3cccs3)CC2)cc1)c1ccc(Br)o1	-24%	.	-36%	-10	-3%	-15
COc1cccc(/C=C/C(=O)N(C)CC(=O)Nc2ccc(Cl)c(C(F)(F)F)c2)c1	?	.	4%	-15	1%	-2
CC(C)NCCCC1(C(N)=O)c2ccccc2-c2ccccc21	.	.	.	-3	.	.
CCOC(=O)N1CCN(C(=O)CSc2ccc3nnc(-c4cccnc4)n3n2)CC1	?	6%	3%	-1	14µM*	12
O=C(/C=C/c1ccccc1)/C=C/c1ccccc1	-34%	-48%	-4%	-67*	6%	-25
Cc1cc(=O)[nH]c2nnc(-c3ccc(Br)cc3)n12	-24%	.	3%	-4	-1%	-13
FC(F)(F)c1nc(-c2cccs2)ncc1-c1nnnn1-c1ccc(Cl)cc1	i	?	-29%	-18	0%	-72*
O=C(NCCCN1CCCC1)c1ccc2c(c1)N(Cc1ccccc1)CCS2	-21%	-16%	4.5µM*	-10	6%	-5
O=[N+]([O-])c1cccc(S(=O)(=O)Nc2ccc(S(=O)(=O)N3CCCC3)cc2)c1	-30%	.	5%	-4	.	.
Cc1cccc2c1-c1sc(C(=O)NCCCN3CCCC(C)C3)cc1CO2 (stereo not drawn)	-9%	.	-3%	-36	15%	-75*
COc1cc(C=CC(=O)N2CCN(CC(=O)N3CCCC3)CC2)cc(OC)c1OC	-3%	.	-12%	1	.	.
Cc1ccc(NC(=O)CN(C)C(=O)c2cccc(S(=O)(=O)N3CCc4ccccc43)c2)cc1	-19%	.	-7%	-6	-1%	19
O=C(O)c1cccc(-c2ccc(/C=N/NC(=O)C3COc4ccccc4O3)o2)c1 (stereo not drawn)	-47%	-22%	11%	1	1%	-6
CC(C(=O)O)c1ccc2c(c1)Cc1cccnc1O2 (stereo not drawn)	.	.	.	-16	.	.
